Test results: PubChem BioAssay (NCATS)
Where “and” joins values, the source holds several entries; their conditions need not be identical. Equal values may be shown once. Inconclusive results are not listed. Entries that show only a call come without a potency. Calls of active or inactive are those of the source. Unless noted, the call rests on the fitted dose curve; in most records, active means well fitted curve in the direction sought with a large enough effect; inconclusive means small, poorly fitted or top-dose-only effect, or another doubt; inactive means no such curve, though single readings can be large; an effect the other way counts as inactive or inconclusive.

Key:
[1] = qHTS Assay for Lipid Storage Modulators (AID 1519; calls by dose curve); conditions: Drosophila S3 cells, BODIPY lipid droplet/cell ratio, laser cytometry, cells loaded with oleic acid
Procedure, shortened: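 Cells seeded at 5,000 per well were treated with compounds over a concentration series and loaded with oleic acid (400 uM, as added). Lipid droplet fluorescence (488 nm excitation, 500-530 nm channel) was read by laser-scanning cytometry and normalized to 20 uM Triacsin C.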

[2] = Validation of Assay for Modulators of Lamin A Splicing (AID 1459; active means well fitted curve in the direction sought with a large enough effect in the signal ratio; the % refers to the signal ratio;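 further: cells exposed to compound for two days before reading; ratio rise marks activators and ratio drop marks inhibitors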)
Procedure, shortened: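 HeLa S3 lamin A-EGFP/DsRed2 stable clone, 600 cells/well, Opti-MEM 2% FBS; compounds by pin tool; 48 hrs, 37 °C/5% CO2; Acumen 488 nm scan, objects 10-100 um; GFP/RFP intensity ratio.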

[3] = biological target: DNA repair nuclease/redox regulator APEX1 (Homo sapiens) (UniProt P27695); experiment: qHTS Validation Assay for Inhibitors of the Human Apurinic/apyrimidinic Endonuclease 1 (APE1) (AID 1705;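 further: TAMRA fluorescence gain over two minutes as APE1 cuts a quenched THF abasic duplex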)
Procedure, shortened: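 qHTS, 1536-well. APE1 + cpd 15 min RT → 50 nM TAMRA/BHQ-2 THF-abasic dsDNA substrate → kinetic fluorescence, 3 reads/60 s; delta(read3−read1) = reaction progress. No-enzyme buffer = negative control.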

[4] = Counterscreen for APE1 Inhibitors: Fluorescent Dye Displacement Validation Assay (AID 1707)
Procedure, shortened: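 Endpoint fluorescence read at 480 nm excitation / 540 nm emission; DNA-binding compounds lower signal by displacing 250 nM Thiazole Orange from 50 nM dsDNA containing a tetrahydrofuran abasic site, Tris-HCl pH7.5 buffer with NaCl and MgCl2.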

[5] = biological target: Alpha-galactosidase A (Homo sapiens) (UniProt P06280); experiment: Counterscreen for Glucocerebrosidase Inhibitors: qHTS Assay for Human alpha-Galactosidase at pH 4.5 (AID 992)
Procedure, shortened: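 Fluorogenic 4-MU alpha-D-galactoside (80 uM) hydrolysis, 2 nM enzyme, pH 4.5 citrate buffer + 0.005% Tween-20; 20 min RT; NaOH/glycine pH 10 stop; Ex365/Em440. Compounds titrated 0.7 nM–77 uM; Hill-equation AC50.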

[6] = biological target: alpha-glucosidase (Oryza sativa, rice) (UniProt Q653V4); experiment: Counterscreen for Glucocerebrosidase Inhibitors: qHTS Assay for Rice alpha-Glucosidase at pH 5.0 (AID 997)
Procedure, shortened: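 Endpoint fluorogenic assay at pH 5.0: compounds (0.7 nM to 77 uM) titrated against 4 nM rice enzyme and 400 uM 4-MU-alpha-glucoside for 20 min at room temperature; NaOH/glycine stop, read ex 365/em 440 nm, Hill-fitted AC50.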

[7] = Cell Viability - LYMP2-002 (AID 977);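 further: compound exposure lasted 24 h at 37 °C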
Procedure, shortened: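 Human lymphoblastoid cells (2500/well) in complete medium were preincubated 5 hr at 37 C, then exposed to compounds for 24 hr at 37 C. Intracellular ATP was read by CellTiter-Glo luminescence; AC50 came from Hill-equation concentration-response fits.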

[8] = Cell Viability - LYMP2-006 (AID 978); further: nearly all actives have a fitted effect of over 60% in size
Procedure, shortened: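 Cells are seeded at 2500 per well and rested 5 hr at 37 C. Compounds are added across a concentration series for 24 hr at 37 C, after which ATP is quantified by luciferase luminescence.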

[9] = Cell Viability - LYMP2-007 (AID 979);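 further: cells exposed to compound for 24 h before reading; nearly all actives have a fitted effect of over 60% in size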
Procedure, shortened: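 Measured via luciferase-based ATP quantitation: lymphoblastoid cells, 24 hr compound exposure at 37 C, AC50 from Hill fits.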

[10] = Cell Viability - LYMP2-008 (AID 980); further: nearly all actives have a fitted effect of over 60% in size
Procedure, shortened: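 Measured: ATP-dependent luminescence, proportional to viable cell number, in human lymphoblastoid cells treated 24 hr with compound in complete culture medium. Values are AC50s from Hill-equation modelling of qHTS titrations.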

[11] = Cell Viability - LYMP2-010 (AID 981); further: nearly all actives have a fitted effect of over 55% in size
Procedure, shortened: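 This 24 hr viability screen uses LYMP2-010 lymphoblastoid cells, quantifies ATP via luciferase luminescence, and derives AC50 from Hill fits of qHTS concentration-response data.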

[12] = Cell Viability - LYMP2-012 (AID 982);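 further: cellular ATP by luciferase luminescence where a drop means cytotoxicity; cells exposed to compound for one day before reading; nearly all actives have a fitted effect of over 55% in size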
[13] = Cell Viability - LYMP2-016 (AID 984); further: nearly all actives have a fitted effect of over 55% in size
Procedure, shortened: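 Cells were seeded at 2500 per well and rested 5 hr before a 24 hr compound exposure at 37 C. Viability was then gauged as cellular ATP by luciferase luminescence, with AC50 values fitted to the Hill equation.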

[14] = Cell Viability - LYMP2-018 (AID 985); further: nearly all actives have a fitted effect of over 50% in size
Procedure, shortened: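 In this qHTS viability assay, cells are treated for 24 hr and cellular ATP is quantified by luciferase-based luminescence, with tetraoctylammonium bromide as positive control.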

[15] = Cell Viability - LYMP2-020 (AID 986); further: nearly all actives have a fitted effect of over 55% in size
Procedure, shortened: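 Cells at 2500 per well receive a 24 hr compound exposure at 37 C. Viability is measured as ATP-dependent luciferase luminescence, with AC50 modeled from qHTS concentration-response curves.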

[16] = Cell Viability - LYMP2-022 (AID 987); further: nearly all actives have a fitted effect of over 55% in size
Procedure, shortened: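 In this qHTS cytotoxicity screen, compound titrations were incubated 24 hr at 37 C with human lymphoblastoid cells in complete medium. Luciferase-based ATP luminescence provided the viability signal.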

[17] = Cell Viability - LYMP2-024 (AID 988); further: nearly all actives have a fitted effect of over 60% in size
Procedure, shortened: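 Cells at 2500 per well received compound for 24 hr after a 5 hr settling period. Viability was scored by CellTiter-Glo luminescence, with AC50 from Hill fits.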

[18] = Cell Viability - LYMP2-026 (AID 989); further: nearly all actives have a fitted effect of over 50% in size
Procedure, shortened: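 Acute toxicity screen in complete culture medium, with 24 hr compound exposure at 37 C. Viability read as cellular ATP via luciferase reaction, with tetraoctylammonium bromide (6.4pM to 92 uM) as positive control.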

[19] = Cell Viability - LYMP1-002 - Assay at 24 hr (AID 993)
Procedure, shortened: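 Viability was judged from intracellular ATP using a luciferase read-out, following a 24-hour compound incubation at 37 C of lymphoblastoid cells seeded at 2500 per well. Concentration-response data were fitted to the Hill equation for AC50.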

[20] = Cell Viability - LYMP1-002 - Assay at 40 hr (AID 994); further: nearly all actives have a fitted effect of over 60% in size
Procedure, shortened: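 Concentration-dependent ATP loss after 40 hr treatment at 37 C defined toxicity; AC50 values were obtained by fitting the standard Hill equation.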

[21] = measured here: cell count channel max response
[22] = measured here: lipid channel max response

DNA repair nuclease/redox regulator APEX1 (Homo sapiens), sequence (P27695 whole entry, looked up): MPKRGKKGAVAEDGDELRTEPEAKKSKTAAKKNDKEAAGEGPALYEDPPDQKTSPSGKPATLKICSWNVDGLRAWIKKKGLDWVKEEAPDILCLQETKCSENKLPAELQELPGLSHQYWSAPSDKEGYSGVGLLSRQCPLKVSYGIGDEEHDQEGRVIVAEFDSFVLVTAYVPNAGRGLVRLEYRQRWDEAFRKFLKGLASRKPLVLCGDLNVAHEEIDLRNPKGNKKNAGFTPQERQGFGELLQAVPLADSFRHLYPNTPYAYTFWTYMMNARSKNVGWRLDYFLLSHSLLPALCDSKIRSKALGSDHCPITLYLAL
Alpha-galactosidase A (Homo sapiens), sequence (P06280 whole entry, looked up): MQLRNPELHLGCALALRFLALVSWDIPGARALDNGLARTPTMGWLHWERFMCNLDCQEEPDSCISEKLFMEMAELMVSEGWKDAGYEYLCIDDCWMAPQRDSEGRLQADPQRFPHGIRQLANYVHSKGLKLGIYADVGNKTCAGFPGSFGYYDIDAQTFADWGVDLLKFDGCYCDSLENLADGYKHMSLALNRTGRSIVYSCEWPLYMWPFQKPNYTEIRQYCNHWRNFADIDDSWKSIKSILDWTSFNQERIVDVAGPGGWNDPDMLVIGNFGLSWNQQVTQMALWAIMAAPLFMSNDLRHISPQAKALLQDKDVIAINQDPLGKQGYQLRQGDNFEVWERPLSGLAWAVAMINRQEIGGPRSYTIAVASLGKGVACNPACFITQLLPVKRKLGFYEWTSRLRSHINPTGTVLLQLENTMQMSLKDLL

## CCCCc1ccc2nc(NC(=O)OC)[nH]c2c1
[1]; at 25.7 µM (top of the series)
  activity change, negative = inhibition: 1.84% (inactive)
[1]; [21]
  max response: -4.18%
[1]; [22]
  max response: -2.48%

## N=C(N=C(N)N)N1CCOCC1
[1]; at 25.7 µM (top of the series)
  activity change, negative = inhibition: -1.12% (inactive)
[1]; [21]
  max response: 14.2%
[1]; [22]
  max response: 12.8%

## O=C(NCC1CCCCN1)c1cc(OCC(F)(F)F)ccc1OCC(F)(F)F (configuration not stated)
[2]
  outcome: inactive
[3]
  Potency: inactive
[4]
  Potency: inactive

## Cc1cc2cc3c(C)cc(=O)oc3c(C)c2o1
[1]; at 25.7 µM (top of the series)
  activity change, negative = inhibition: -0.305% (inactive)
[1]; [21]
  max response: -4.86%
[1]; [22]
  max response: -6.06%

## Nc1nc(OCc2ccccc2)c2[nH]cnc2n1
[5]
  outcome: inactive
[6]
  outcome: inactive
[2]
  outcome: inactive
[3]
  Potency: inactive
[4]
  Potency: inactive

## CN(C)CCc1c[nH]c2ccc(Cn3cncn3)cc12
[1]; at 57.5 µM (top of the series)
  activity change, negative = inhibition: 3.43% (inactive)
[1]; [21]
  max response: 14.1%
[1]; [22]
  max response: 22%

## OC(CN1CCN(c2cccc(Cl)c2)CC1)C(c1ccccc1)c1ccccc1 (configuration not stated)
[2]
  outcome: inactive
[3]
  Potency: inactive
[4]
  Potency: inactive

## CC1(C)NC(=O)N(c2ccc([N+](=O)[O-])c(C(F)(F)F)c2)C1=O
[5]
  outcome: inactive
[6]
  outcome: inactive
[2]
  outcome: inactive
[1]; at 57.5 µM (top of the series)
  activity change, negative = inhibition: -13.9% (inactive) and -13.7% (inactive)
[1]; [21]
  max response: -10.4% and -26.6%
[1]; [22]
  max response: -19.8% and -35.1%
[3]
  Potency: inactive
[4]
  Potency: inactive

## O=C1c2ccccc2-c2n[nH]c3cccc1c23
[5]
  outcome: inactive
[6]
  outcome: inactive
[2]
  outcome: inactive
[1]; at 57.5 µM (top of the series)
  activity change, negative = inhibition: 2.36% (inactive)
[1]; [21]
  max response: -6.85%
[1]; [22]
  max response: -4.08%
[4]
  Potency: inactive

## Cc1cc(=O)oc2cc(O)ccc12
[1]; at 25.7 µM (top of the series)
  activity change, negative = inhibition: 0.949% (inactive)
[1]; [21]
  max response: -7.84%
[1]; [22]
  max response: -11.2%

## CCCc1cc(=O)[nH]c(=S)[nH]1
[7]
  Potency: inactive
[8]
  Potency: inactive
[9]
  Potency: inactive
[10]
  Potency: inactive
[11]
  Potency: inactive
[12]
  Potency: inactive
[13]
  Potency: inactive
[14]
  Potency: inactive
[15]
  Potency: inactive
[16]
  Potency: inactive
[17]
  Potency: inactive
[18]
  Potency: inactive
[19]
  Potency: inactive
[20]
  Potency: inactive
[1]; at 25.7 µM (top of the series)
  activity change, negative = inhibition: 0.162% (inactive)
[1]; at 57.5 µM (top of the series)
  activity change, negative = inhibition: 8.07% (inactive)
[1]; [21]
  max response: 4.47% and 16.1%
[1]; [22]
  max response: 5.94% and 25.3%

## COc1ccc2cc([C@H](C)C(=O)O)ccc2c1
[5]
  outcome: inactive
[6]
  outcome: inactive
[1]; at 25.7 µM (top of the series)
  activity change, negative = inhibition: 4.21% (inactive) and 0.227% (inactive)
[1]; at 57.5 µM (top of the series)
  activity change, negative = inhibition: 1.21% (inactive)
[1]; [21]
  max response: 1.06% and -6.98% and 54.6%
[1]; [22]
  max response: 5.84% and -5.9% and 56%
[3]
  Potency: inactive
[4]
  Potency: inactive

## CCCCC(CC)COC(=O)C(C#N)=C(c1ccccc1)c1ccccc1 (configuration not stated)
[7]
  Potency: inactive
[8]
  Potency: inactive
[9]
  Potency: inactive
[10]
  Potency: inactive
[11]
  Potency: inactive
[12]
  Potency: inactive
[13]
  Potency: inactive
[14]
  Potency: inactive
[15]
  Potency: inactive
[16]
  Potency: inactive
[17]
  Potency: inactive
[18]
  Potency: inactive
[19]
  Potency: inactive
[20]
  Potency: inactive

## O=c1cc(N2CCOCC2)oc2c(-c3ccccc3)cccc12
[5]
  outcome: inactive
[6]
  outcome: inactive
[3]
  Potency: inactive
[4]
  Potency: inactive

## Nc1ccc(S(N)(=O)=O)cc1
[7]
  Potency: inactive
[8]
  Potency: inactive
[9]
  Potency: inactive
[10]
  Potency: inactive
[11]
  Potency: inactive
[12]
  Potency: inactive
[13]
  Potency: inactive
[14]
  Potency: inactive
[15]
  Potency: inactive
[16]
  Potency: inactive
[17]
  Potency: inactive
[18]
  Potency: inactive
[19]
  Potency: inactive
[20]
  Potency: inactive
[1]; at 25.7 µM (top of the series)
  activity change, negative = inhibition: 0.244% (inactive)
[1]; at 57.5 µM (top of the series)
  activity change, negative = inhibition: 10.7% (inactive)
[1]; [21]
  max response: -10.4% and 15.9%
[1]; [22]
  max response: -9.48% and 32.6%

## CNC[C@H](O)c1ccc(O)c(O)c1
[5]
  outcome: inactive
[6]
  outcome: inactive
[3]
  Potency: inactive
[4]
  Potency: inactive
